# Measured values from PubChem BioAssay (Tox21).
# Records with an inconclusive call do not appear. Entries that show only a call come without a potency. Activity calls are given as the source filed them. Unless noted, calls follow the shape of the dose curve; as a rule, active = well fitted cell-killing curve with a large enough effect in the repeat runs; inconclusive = weak or mixed curves, or effect the other way; inactive = flat fitted curve, though single readings scatter.
# Tested on: not listed separately
# Experiment: qHTS assay to identify small molecule agonists of the estrogen receptor beta (ER-beta) signaling pathway - cell viability counter screen (AID 1259380); also: nearly all actives have a fitted effect of over 30% in size; also: potency is read from the fitted curve at half-maximal effect
# Conditions: ER-beta-bla HEK293T viability, CellTiter-Glo luminescence, 16 h; series mostly up to 92.4 µM
# Outline: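 Same-well viability counter screen. Cells: ER-beta-UAS-bla HEK293T, plated 6 hr before compound, in 2% charcoal-stripped FBS. Compound exposure 16 hr, 37C; viability by CellTiter-Glo luminescence after 30 min at room temperature.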
SMILES,Potency,"activity change, negative = cytotoxicity"
Oc1cc(Cl)c(Cl)c(Cl)c1,25.9 µM (active),
Cc1cc(C)cc(OP(=O)(Oc2cc(C)cc(C)c2)Oc2cc(C)cc(C)c2)c1,inactive,
C[C@]12CC[C@@H]3c4ccc(OC(=O)N(CCCl)CCCl)cc4CC[C@H]3[C@@H]1CC[C@@H]2O,inactive,
C=CC(=O)N(C)C,inactive,
COc1cccc(C(=O)CCN[C@@H](C)[C@H](O)c2ccccc2)c1,inactive,
CCC(C)c1cc([N+](=O)[O-])cc([N+](=O)[O-])c1OC(=O)C=C(C)C (stereo unspecified),inactive,
Oc1ccc(C(c2ccc(O)cc2)(C(F)(F)F)C(F)(F)F)cc1,68.2 µM (active),
Brc1c(Br)c(Br)c(Oc2c(Br)c(Br)c(Br)c(Br)c2Br)c(Br)c1Br,,-3.73% [at 19 µM] (inactive)
OC(c1ccc(Cl)cc1)(c1ccc(Cl)cc1)C(Cl)(Cl)Cl,inactive,
O=C(CCCN1CCC2(CC1)C(=O)NCN2c1ccccc1)c1ccc(F)cc1,13.3 µM (active),
CCSC(C)CC1CC(=O)C(/C(CC)=N/OC/C=C/Cl)=C(O)C1 (stereo unspecified),inactive,
CCc1cc(C)cc(CC)c1-c1c(OC(=O)C(C)(C)C)n2n(c1=O)CCOCC2,inactive,
CCc1nn(C)c(C(=O)NCc2ccc(C(C)(C)C)cc2)c1Cl,54.5 µM (active),
CN(C)CCc1c[nH]c2ccc(O)cc12,inactive,
c1ccc(Nc2ccc3ccccc3c2)cc1,68.2 µM (active),
O=C(CBr)c1ccc(O)cc1,inactive,
CC(C)[C@H](C(=O)OC(C#N)c1cccc(Oc2ccccc2)c1)c1ccc(OC(F)F)cc1 (stereo partly specified),inactive,

# Molecular target: Androgen receptor (Homo sapiens) (UniProt P10275)
# Experiment: qHTS assay to identify small molecule agonists of the androgen receptor (AR) signaling pathway in the presence of an antagonist (AID 1259381; calls by dose curve; also: nearly all actives have a fitted effect of over 15% in size)
# Conditions: MDA-kb2 MMTV-luciferase, AR agonist + nilutamide, 16 h; series mostly up to 92.4 µM
# Outline: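 Cells are MDA-kb2 (human breast carcinoma, MMTV-luc, AR/GR responsive). Nilutamide is present at 3.0uM final throughout; compounds are added at 15 concentrations and incubated 16hr at 37C before ONE-Glo luminescence detection.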
# Sequence of Androgen receptor (Homo sapiens) (P10275 whole entry, looked up): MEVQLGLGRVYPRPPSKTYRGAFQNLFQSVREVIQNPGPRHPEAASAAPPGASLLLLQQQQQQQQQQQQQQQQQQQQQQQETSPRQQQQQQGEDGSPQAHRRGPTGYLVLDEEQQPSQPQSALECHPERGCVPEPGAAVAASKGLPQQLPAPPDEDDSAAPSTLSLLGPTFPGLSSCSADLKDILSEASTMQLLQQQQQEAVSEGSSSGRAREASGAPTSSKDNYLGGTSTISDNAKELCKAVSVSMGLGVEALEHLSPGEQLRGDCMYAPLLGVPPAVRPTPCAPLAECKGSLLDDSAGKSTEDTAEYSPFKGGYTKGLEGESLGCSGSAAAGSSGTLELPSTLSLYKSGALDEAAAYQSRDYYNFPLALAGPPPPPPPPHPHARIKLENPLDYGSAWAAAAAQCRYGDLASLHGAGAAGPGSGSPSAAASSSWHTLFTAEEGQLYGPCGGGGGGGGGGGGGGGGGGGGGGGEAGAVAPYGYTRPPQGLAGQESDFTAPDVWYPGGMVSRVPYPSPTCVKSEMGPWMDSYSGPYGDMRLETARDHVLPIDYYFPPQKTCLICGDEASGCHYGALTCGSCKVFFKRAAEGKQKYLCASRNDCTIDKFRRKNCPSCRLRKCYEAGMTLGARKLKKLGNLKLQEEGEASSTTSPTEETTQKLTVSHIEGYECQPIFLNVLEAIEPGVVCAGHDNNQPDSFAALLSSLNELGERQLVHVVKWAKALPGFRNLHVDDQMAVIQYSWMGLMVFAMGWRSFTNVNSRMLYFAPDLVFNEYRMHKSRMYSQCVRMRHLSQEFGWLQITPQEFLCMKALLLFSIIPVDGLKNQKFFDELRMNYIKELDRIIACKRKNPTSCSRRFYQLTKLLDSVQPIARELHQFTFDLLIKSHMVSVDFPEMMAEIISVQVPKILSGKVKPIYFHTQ
row,SMILES,Potency
1,Oc1cc(Cl)c(Cl)c(Cl)c1,inactive
2,O=C(CCl)Nc1ccccc1,inactive
3,COc1cccc(C(=O)CCN[C@@H](C)[C@H](O)c2ccccc2)c1,inactive
4,CCC(C)c1cc([N+](=O)[O-])cc([N+](=O)[O-])c1OC(=O)C=C(C)C (stereo unspecified),inactive
5,CCc1ccccc1C,inactive
6,C[As+](C)(C)CC(=O)[O-],inactive
7,CCSC(C)CC1CC(=O)C(/C(CC)=N/OC/C=C/Cl)=C(O)C1 (stereo unspecified),inactive
8,CN(C)CCc1c[nH]c2ccc(O)cc12,inactive
9,CCC(C)c1cc(C(C)(C)C)cc(-n2nc3ccccc3n2)c1O (stereo unspecified),inactive
